High-throughput results as filed in PubChem BioAssay.
IL1B secr inh: inflammasome signaling inhibition, IL-1 beta readout | activity change, % at 57.5 µM | THP-1 LPS/ATP IL-1B secretion, AlphaLISA, 16 h; stronger effect = lower value | actives 4.7% (n = 360,000); in the data active means activity change below about -50%; inconclusive means mostly about -30% to -49%
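THP-1 cells pretreated 1 hr with compounds (up to 57.5 uM final), then stimulated with LPS (250 ng/mL final) plus ATP (1.25 mM final); secreted IL-1B measured by AlphaLISA after 16 hr, decreased signal indicating inhibition.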
HT1080-NT tox: kills 2HG-producing HT-1080-NT fibrosarcoma cells; AID 686970; Potency, µM (series often up to 46.1 µM), inactives show at the highest dose activity, negative = less viability, hits mostly cytotoxic; actives 1.6% (n = 360,000); HT-1080-NT fibrosarcoma viability, CellTiter-Glo ATP luminescence, 48 h;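 further: NT is the 2HG producing partner of a matched IDH1 knockdown line; potency means the concentration at half of the fitted maximal effect; 0% = DMSO-treated cells and -100% = media-only wells without cells; nearly all actives have a fitted effect of over 55% in size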
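HT-1080-NT; 750 cells/well; 5% FBS RPMI; 48 h compound, 37 degrees C; CellTiter-Glo luminescence; curve fitting and curve-class assignment.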
ALOX12 inh: ALOX12 (human) lipoxygenase inhibition; actives 1.1% (n = 580,000); AID 1671190; P18054; Potency, µM (highest dose often 108 µM), for inactives: at the top dose activity change, negative = inhibition, most hits filed as inhibitors; purified 12hLO, xylenol orange hydroperoxide absorbance; further: potency means the concentration at half of the fitted maximal effect
Target sequence (P18054 whole entry, looked up): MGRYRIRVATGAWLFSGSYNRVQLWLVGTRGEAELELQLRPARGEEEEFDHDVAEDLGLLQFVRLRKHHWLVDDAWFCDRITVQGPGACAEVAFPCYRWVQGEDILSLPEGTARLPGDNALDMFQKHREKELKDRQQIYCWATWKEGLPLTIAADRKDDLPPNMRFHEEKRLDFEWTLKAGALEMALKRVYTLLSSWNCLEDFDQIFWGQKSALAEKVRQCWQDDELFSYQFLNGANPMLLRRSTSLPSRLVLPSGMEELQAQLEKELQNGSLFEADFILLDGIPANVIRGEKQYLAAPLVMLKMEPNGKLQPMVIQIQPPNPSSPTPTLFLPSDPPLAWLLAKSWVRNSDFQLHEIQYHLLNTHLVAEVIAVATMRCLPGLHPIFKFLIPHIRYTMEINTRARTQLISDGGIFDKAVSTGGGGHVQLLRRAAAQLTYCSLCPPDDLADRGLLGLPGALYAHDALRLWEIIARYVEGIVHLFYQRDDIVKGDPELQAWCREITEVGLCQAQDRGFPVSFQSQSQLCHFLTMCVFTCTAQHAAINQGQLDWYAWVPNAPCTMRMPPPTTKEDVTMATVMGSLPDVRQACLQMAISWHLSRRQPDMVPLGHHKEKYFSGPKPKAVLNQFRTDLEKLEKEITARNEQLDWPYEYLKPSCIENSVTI
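Purified human 12hLO at 150 nM in 25 mM Hepes, 0.01% Triton X-100, pH 7.0, preincubated 15 min at room temperature with compound. Reaction started with 40 uM arachidonic acid, 30 min at room temperature. Hydroperoxide measured by Fe-xylenol orange, 573/405 nm absorbance ratio.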
TDP1 cell CPT: DT40-hTDP1 cell growth loss with CPT; actives 12% (n = 420,000); AID 686979; chicken DT40 Tdp1-/-;hTDP1 cells + 20 nM CPT, ATP luminescence, 48 h; Potency, µM (highest dose often 46.2 µM), for inactives: top-dose activity change, negative = growth inhibition, usual class: inhibitors; further: potency means the concentration at half of the fitted maximal effect; nearly all actives have a fitted effect of over 55% in size
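Chicken DT40 Tdp1-/- cells complemented with human TDP1, 400 cells/well, exposed to compounds plus 20 nM camptothecin for at least 48 h at 37 C; viability read as ATP content by CellTiter-Glo luminescence.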
HT1080 IDH1KD tx: kills HT-1080 cells with IDH1 knockdown; HT-1080 IDH1 knockdown viability, ATP luminescence, 48 h; Potency, µM (series often up to 46.1 µM), without a hit: top-dose activity, negative = toxicity, usual class: cytotoxic; actives 2% (n = 360,000);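 further: potency means the concentration at half of the fitted maximal effect; 0% = DMSO wells and -100% = cell-free medium wells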
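% activity derives from luminescence (CellTiter-Glo), normalised to DMSO and no-cell wells. HT-1080-IDH1KD cells, 750/well, had 48 h compound exposure at 37 °C.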
TDP1 cell noCPT: qHTS for Inhibitors of human tyrosyl-DNA phosphodiesterase 1 (TDP1): qHTS in cells in absence of CPT; AID 686978, 2013; DT40 Tdp1-/- hTDP1 cells, no CPT, ATP luminescence, 48 h; actives 15% (n = 420,000); Potency, µM (doses to about 46.2 µM), for the others: at the top dose activity change, negative = growth inhibition, hits mostly inhibitors; further: potency means the concentration at half of the fitted maximal effect; nearly all actives have a fitted effect of over 55% in size
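A cellular qHTS used chicken DT40 cells lacking endogenous Tdp1 but carrying stably transfected human TDP1. Compounds were applied without camptothecin, and cell growth kinetics were judged by ATP-dependent luminescence after ≥48 hr.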
Active calls of the source: *; ? = inconclusive; . = not tested or not shown; [ ] = another dose, or the depositor's remark. The entries come from a sample that favours hits as a whole. Unless noted, the call rests on the fitted dose curve; in most records, active means well fitted curve in the direction sought with a large enough effect; inconclusive means small, poorly fitted or top-dose-only effect, or another doubt; inactive means no such curve, though single readings can be large; an effect the other way counts as inactive or inconclusive. Unless noted, on the % scale 0 is the no-effect control and ±100 the full control effect.

SMILES | IL1B secr inh | HT1080-NT tox | ALOX12 inh | TDP1 cell CPT | HT1080 IDH1KD tx | TDP1 cell noCPT
O=C(NC(=S)NNC(=O)c1ccccc1O)c1ccc([N+](=O)[O-])cc1 | -21.7 | -6.7% | -5.7% | 25.9µM* | -9.1% | 14.6µM*
CC(=O)Nc1ccc(N2C(=O)C(=O)/C(=C(/O)c3ccc(C)cc3)C2c2ccccc2)cc1 (stereo not given) | . | . | -18.8% | . | . | .
Cc1cccc(NC(=O)/C(C#N)=C/c2ccc(C)o2)c1 | . | . | -4.9% | -20.9% | . | -23.7%
NC(=O)c1c(N)[nH]c(C(=O)c2ccccc2)c1-c1ccc2ccccc2c1 | . | . | -10.0% | . | . | .
CCCc1nn2c(=O)cc(COC(=O)c3ccc4c(c3)OCO4)nc2s1 | . | . | -5.1% | ? | . | ?
COCCN(C(=S)Nc1ccccc1OC)C(C)c1cccs1 (stereo not given) | 7.4 | 5.7% | -21.9% | 23.1µM* | 19.2% | 29.1µM*
O=C(CSc1nnc(-c2ccc3c(c2)OCO3)n1-c1ccccc1)c1ccccc1 | 7.3 | 14.7% | -16.8% | 16.4µM* | 23.5% | 23.1µM*
CSc1ccc(CN2CCC2(C)C(=O)NC2CCc3ccccc32)cc1 (stereo not given) | -1.5 | ? | 11.1% | ? | ? | 16.4µM*
Cc1ccc(NC(=O)C(Cc2ccccc2)NC(=O)OCc2ccccc2)cc1C (stereo not given) | 13.8 | -11.9% | -28.3% | ? | -5.0% | 23.1µM*
Brc1ccccc1-c1nnc2sc(-c3ccc4c(c3)OCCO4)nn12 | ? | . | 4.5% | 11.6µM* | . | 23.1µM*
CCc1cccc(C)c1NC(=O)CN(C)Cc1cccc(F)c1 | 7.1 | 1.3% | -8.4% | ? | -5.9% | 16.4µM*
O=C(Cc1ccc([N+](=O)[O-])cc1)Nc1cccc(C(F)(F)F)c1 | -6.0 | -2.4% | -10.4% | ? | -0.3% | ?
CC1CCCN(C(=S)Nc2ccc(F)cc2)C1 (stereo not given) | -13.4 | 15.2% | -6.6% | 16.0% | 9.1% | -12.1%
COc1ccc(C2=CC(c3cccc(C)c3)n3nnnc3N2)cc1 (stereo not given) | . | . | 1.2% | ? | . | 16.4µM*
Cc1ccc(NC(=O)C2CCCN(c3ncccn3)C2)cc1C (stereo not given) | -6.4 | 0.0% | -2.5% | -9.7% | -0.4% | -27.8%
C=C1[C@@H](O)[C@H](Cc2ccccc2)N(Cc2ccccc2Br)S1(=O)=O | -102.0* | ? | -50.3% | 20.6µM* | 23.1µM* | 18.4µM*
CC(C)CCNC(=O)c1cc(Sc2ccc(F)cc2F)nc2ccccc12 | . | . | -18.2% | ? | . | ?
Cc1cccc(NCC(=O)N/N=C\c2cccc(Oc3ccccc3)c2)c1 | -1.3 | -14.9% | 46.2% | ? | -23.6% | ?
CCOC(=O)c1c(NC(=O)CCCOc2ccc(C)cc2)sc2c1CCC(C)C2 (stereo not given) | . | . | -18.7% | -1.8% | . | -0.7%
COC(=O)[C@]1(C)C[C@H](C(=O)NC(C)(C)CO)[C@H](c2ccccc2Cl)N1C | . | . | 21.8% | . | . | .
O=C(/C=C/c1ccc(F)cc1)NCCC1=CCCCC1 | -17.1 | -0.8% | 0.0% | 20.6µM* | 18.3% | 16.4µM*
O=C1NCc2ccccc2CC12CCN(Cc1c(F)cccc1F)C2 (stereo not given) | . | . | 3.1%[6.33 µM] | . | . | .
CCc1sc(C(=O)NCc2cccnc2)cc1C | . | . | -16.6% | . | . | .
COc1cccc(NC(=O)C2CCCN(S(=O)(=O)c3c(C)nn(C)c3C)C2)c1 (stereo not given) | . | . | -21.7% | ? | . | 14.6µM*
N#Cc1ccc(NC(=O)NCc2cccnc2)cc1 | . | . | 13.5% | . | . | .
SMILES | IL1B secr inh | HT1080-NT tox | ALOX12 inh | TDP1 cell CPT | HT1080 IDH1KD tx | TDP1 cell noCPT
CC1CC(=O)C(C(C2=C(O)CC(C)CC2=O)c2ccccc2)=C(O)C1 (stereo not given) | -7.7 | 1.6% | 14.6% | 17.7% | -1.2% | 0.6%
CCCOc1ccccc1C(=O)N(Cc1cccc(OC)c1)C1CCS(=O)(=O)C1 (stereo not given) | . | . | -11.8% | . | . | .
O=C(Nc1ccc2c(c1)OCCO2)c1ccccc1F | -8.9 | -0.4% | 27.6% | 7.31µM* | -1.1% | 14.6µM*
Cc1ccc(N(C(=O)c2snc(C(N)=O)c2N)C(C(=O)NC2CCCC2)c2ccc(C)o2)cc1 (stereo not given) | -77.2* | -21.8% | ? | ? | -20.3% | ?
COCCN(Cc1cccs1)CC1CCCO1 (stereo not given) | . | . | -3.7% | . | . | .
Cc1ccc(NC(=O)Cn2c(C)cc(C)c(C#N)c2=O)c(Cl)c1 | 18.8 | -13.5% | -4.3% | -13.3% | 3.5% | -0.9%
Cc1ccc(C)c(-n2c(-c3ccncc3)n[nH]c2=S)c1 | 16.7 | 14.2% | ? | 3.1% | 20.4% | -2.0%
CN(C)CCCNC(=O)C[C@H]1C[C@H](C(=O)N2CCCCC2)[C@@]2(C)c3[nH]c4cc(-c5ccco5)ccc4c3CCN2C1=O | 0.0 | ? | 11.0% | ? | -19.0% | ?
C[C@@H]1CN([C@@H](C)CO)S(=O)(=O)c2ccc(Br)cc2O[C@H]1CN(C)Cc1ccccn1 | 9.8 | -9.1% | -6.3% | 14.6µM* | -8.0% | 23.1µM*
COCCn1c(=O)c(-c2cccs2)nc2cnc(N(C)C)nc21 | . | . | ? | 6.1% | . | 2.6%
CC1CC(C)CN(C(=O)CSc2nc(Cc3cccs3)nc3ccccc23)C1 (stereo not given) | -60.5* | ? | -3.8% | ? | ? | 20.6µM*
Cc1cccnc1NC(=S)Nc1ccc(Cl)c(Cl)c1 | 0.0 | -5.7% | 8.91µM* | -10.9% | -3.7% | ?
Cc1ccc(-c2cc(NC(=O)CCl)n(-c3ccccc3)n2)cc1 | -98.7* | ? | ? | -90.5% | ? | 7.31µM*
CN(CCC#N)c1ccc(/C=C/c2ccnc3ccccc23)cc1 | . | . | . | 0.794µM* | . | 2µM*
CCCc1noc(-c2cccn3c(CNC(=O)c4ccc(F)cc4Cl)nnc23)n1 | . | . | 52.5% | . | . | .
Cc1cnc(CNc2nc(-c3ccccc3C)nc3ccccc23)cn1 | . | . | -27.1% | -17.1% | . | -4.0%
CC(=O)c1c(C)[nH]c(C(=O)COC(=O)c2ccc(Cl)nc2)c1C | 7.1 | 1.8% | -2.9% | 12.6% | 24.8% | -7.9%
Cc1ccc(C(=O)Nc2ccccc2C(=O)N2CCOCC2)cc1[N+](=O)[O-] | 13.9 | 16.9% | 15.7% | -1.0% | ? | -28.2%
O=C(NCc1ccc(Cl)cc1)[C@@H]1Cc2nc[nH]c2CN1Cc1ccc(CO)o1 | . | . | 37.4%[176 µM] | . | . | .
Cc1ccc2[nH]c3c(=O)n(CC(=O)N(CCN(C)C)Cc4ccccc4)ncc3c2c1 | . | . | ? | ? | . | 23.1µM*
